Reference: PubChem BioAssay (NCATS)
Several values for one entry are separate records, joined by “and”; a condition that tells them apart may be missing. Equal values may be shown once. Records with an inconclusive call do not appear. Values without a mark were called inactive. Activity calls are given as the source filed them. Calls come from the whole dose curve; as a rule, active = well fitted cell-killing curve with a large enough effect; inconclusive = small, poorly fitted or top-dose-only effect, or effect the other way; inactive = no such curve, though single readings can be large or run the other way.

experiment: Viability qHTS for spleen associated tyrosine kinase inhibitor (SYKi) drug resistant MV4-11 cells (AID 1963824); conditions: SYKi-resistant MV4-11 viability, CellTiter-Glo, 72 h; series mostly up to 45 µM; viability, % of control: at the top concentration; note: nearly all actives have a fitted effect of over 35% in size
From the text: Department of Medicine, Hematology/Oncology
University Hospital Frankfurt, Germany.
Trials have shown promising clinical activity of the selective SYK inhibitor entospletinib in patients with high expressing HOXA9/MEIS1 acute leukemias. As the development of resistance mechanisms is a common problem in the use of targeted drugs, we performed a chemical library screen to identify drug sensitivities in SYK inhibitor resistant AML cells. […] Glucocorticoids are potent immunosuppressants which work in part by inhibiting the transcription of cytokine genes.
Described herein is a viability screen to look for activity in the SYK inhibitor drug resistant cell line against four NCATS compound libraries (MIPE 5.0, NPC, NPACT, and Kinase) totaling 11372 compounds. Active hits were reacquired for confirmation and further secondary assay testing.
SEQUENCE No. (e.g., 1, 2, 3, etc.); […] (e.g., Cells, Incubation, Reagent, etc.); VALUE; DESCRIPTION.
1; Media; 2uL; white, solid-bottom Corning assay plate.
2; Compounds; 23nL; Echo acoustic dispenser.
3; Cell; 5uL; 500 cells per well.
4: Incubation; 72hr; 37 C, 5% CO2, 95% humidity.
5; Reagent; 3uL; CellTiter-Glo reagent (Promega).
6; Incubation; 10min; room temperature.
7; Detection; Luminescence; ViewLux plate reader (PerkinElmer).
NOTES (numbers refer to Sequence numbers above
1. Quantitative high-throughput screening (qHTS) of small molecule compounds was conducted on drug resistant SYKi MV4-11 cell line.
2. Twenty-three nanoliter of small molecule compounds were added to each assay plates using the Echo acoustic dispenser (Beckman Coulter).
3. Cells were seeded into the assay plates at a final density of 500 cells in 5uL of media per well using the Multidrop Combi dispenser.
4. Plates were covered with stainless steel gasketed lids and incubated for 72 hours at standard cell culture conditions.
5. Viability was assessed by adding 3uL of CellTiter-Glo detection reagent (Promega).
6. Plates were covered with gasket lids and incubated for 10 minutes at room temperature.
7. Luminescence was measured on a ViewLux plate reader (PerkinElmer).
Potency is the fitted concentration of half-maximal effect.

Question: For `CN1Cc2cc(C(=O)N3CCC(C4CCNCC4)CC3)ccc2NC(CC(=O)O)C1=O` (stereo not given), which “viability, % of control” value is on record?
Answer: Its value is 80.1%.

Question: With `COc1cc2c(NC3CCN(C(C)C)CC3)nc(C3CCCCC3)nc2cc1OCCCN1CCCC1` as the compound, how does the Potency read?
Answer: The Potency was 3.32 µM (active).

Question: For `NS(=O)(=O)c1cc2c(cc1Cl)NC(CSCc1ccccc1)=NS2(=O)=O`, which “viability, % of control” value is on record?
Answer: Its value is 98.6%.

Question: For `COC(=O)[C@]1(Cc2ccc(O)c(CC=C(C)C)c2)OC(=O)C(O)=C1c1ccc(O)cc1`, which Potency is on record?
Answer: The Potency was 8.93 µM (active).

Question: Which Potency does the source give for `CN(C)c1ccc2c(c1)OC(N)=C(C#N)C2c1cccc(C(F)(F)F)c1` (stereo not given) here?
Answer: The Potency was 0.184 µM (active).

Question: With `CCCCCCCCCCOc1cc2c(=O)c(C(=O)OCC)c[nH]c2cc1OCC` as the compound, how does the viability, % of control read?
Answer: The viability, % of control was 107% [at 4.97 µM].

Question: For `Cc1cc(Cl)ccc1OCCCC(=O)NO`, which Potency is on record?
Answer: The Potency was 13.2 µM (active).

Question: For `N#CCC(=O)NN`, which “viability, % of control” value is on record?
Answer: The value was 86.8%.

Question: With `Cc1[nH]c(/C=C2\C(=O)Nc3ccc(F)cc32)c(C)c1C(=O)NC[C@H](O)CN1CCOCC1` as the compound, how does the Potency read?
Answer: Its Potency is 23.1 nM (active) and 46.8 nM (active).

Question: With `C=C(C)[C@@]1(O)C[C@@]2(C)C(=CC1=O)CC[C@@H](O)[C@@H]2C` as the compound, how does the “viability, % of control” value read?
Answer: Its value is 78%.

Question: With `CC[C@@H](C)[C@H](NC(=O)[C@H](CC1CCCCC1)NC(=O)c1ccno1)C(=O)N1CCC2(CCc3ccccc32)CC1` as the compound, how does the Potency read?
Answer: Its Potency is 18.4 µM (active).

Question: With `COc1cc2ncnc(Nc3ccc(O)c(Br)c3)c2cc1OC` as the compound, how does the Potency read?
Answer: Its Potency is 1.64 µM (active) and 1.66 µM (active).

Question: With `CC1(C)S[C@@H]2[C@H](NC(=O)[C@H](N)c3ccccc3)C(=O)N2[C@H]1C(=O)O` as the compound, how does the “viability, % of control” value read?
Answer: The value was 87.8%.

Question: Which “viability, % of control” value does the source give for `CC1=CC(=O)CC(C)(CO[C@@H]2O[C@H](CO)[C@@H](O)[C@H](O)[C@H]2O)C1(O)/C=C/C(C)=C/C(=O)O` (stereo not given in full) here?
Answer: Its value is 83% [at 17.3 µM].

Question: For `Cc1cccc(/C=N/Nc2cc(N3CCOCC3)nc(OCCc3ccccn3)n2)c1`, which Potency is on record?
Answer: Its Potency is 0.296 µM (active).

Question: With `C[N+](C)(C)CC[N+]1(C)Cc2c(Cl)c(Cl)c(Cl)c(Cl)c2C1` as the compound, how does the “viability, % of control” value read?
Answer: The value was 83.7%.

Question: With `O=C1C[C@@H](c2ccc(O)cc2)Oc2cc(O)ccc21` as the compound, how does the Potency read?
Answer: The Potency was 14.6 µM (active).

Question: For `c1ccc(-c2cnn3cc(-c4ccc(OCCN5CCOCC5)cc4)cnc23)cc1`, which Potency is on record?
Answer: The Potency was 0.058 µM (active).

Question: With `CS(=O)(=O)c1ccc([C@H](CC2CCCC2)C(=O)Nc2nccs2)cc1` as the compound, how does the Potency read?
Answer: The Potency was 13 µM (active).

Question: Which “viability, % of control” value does the source give for `O=C1NC(=O)/C(=C/c2cccc(C(F)(F)F)c2)S1` here?
Answer: Its value is 72.6%.

Question: For `O=c1[nH]c(=O)n(C2CCCO2)cc1F` (stereo not given), which Potency is on record?
Answer: Its Potency is 18.6 µM (active).

Question: Which “viability, % of control” value does the source give for `O=C1Nc2ccccc2C(O)(c2ccccc2)C1O` (stereo not given) here?
Answer: Its value is 53.4%.

Question: For `CCOC(=O)c1cc(=O)c2c(OCC(COc3cccc4oc(C(=O)OCC)cc(=O)c34)OC(=O)[C@@H](N)CCCCN)cccc2o1`, which “viability, % of control” value is on record?
Answer: The value was 90.1%.

Question: With `CC[N+](CC)(CC)CCOc1ccc(/C=C/c2ccccc2)cc1` as the compound, how does the “viability, % of control” value read?
Answer: Its value is 101%.

Question: For `NC(N)=NS(=O)(=O)c1ccc(N)cc1`, which “viability, % of control” value is on record?
Answer: Its value is 85.7%.

Question: Which Potency does the source give for `Nc1ccc(S(=O)(=O)Nc2nccs2)cc1` here?
Answer: Its Potency is “inactive”.

Question: Which Potency does the source give for `CC1(C)CCC(c2ccc(Cl)cc2)=C(CN2CCN(c3ccc(C(=O)NS(=O)(=O)c4ccc(N[C@H](CCN5CCOCC5)CSc5ccccc5)c(S(=O)(=O)C(F)(F)F)c4)cc3)CC2)C1` here?
Answer: The Potency was 32.6 nM (active) and 118 nM (active).

Question: For `O=C1NCCN1CCN1CCC(c2cn(-c3ccc(F)cc3)c3ccc(Cl)cc23)CC1`, which Potency is on record?
Answer: The Potency was 1.19 µM (active).

Question: Which viability, % of control does the source give for `CC1(C(=O)O)CC[C@]2(C(=O)OC3OC(CO)C(O)C(O)C3O)CC[C@]3(C)C(=CCC4[C@@]5(C)CC[C@H](OC6OCC(O)C(O)C6OC6OC(CO)C(O)C(O)C6O)C(C)(C)C5CC[C@]43C)C2C1` (stereo not given in full) here?
Answer: Its viability, % of control is 78.9% [at 9.25 µM].

Question: With `C[C@@H]1CN(CC(=O)Nc2ccc3c(c2)Cc2cccc(-c4cc(=O)cc(N5CCOCC5)o4)c2S3)C[C@H](C)O1` as the compound, how does the Potency read?
Answer: The Potency was 4.68 µM (active).

Question: With `CC(C)(O)CC(=O)NCCn1ccc2ncnc(Nc3ccc(Oc4cccc(C(F)(F)F)c4)c(Cl)c3)c21` as the compound, how does the Potency read?
Answer: The Potency was 9.2 µM (active) and 6.61 µM (active).

Question: Which Potency does the source give for `O=C1CSC(=O)N1C(CCc1ccncc1)COc1ccc(-c2cccc([N+](=O)[O-])c2)cc1` (stereo not given) here?
Answer: The Potency was 4.17 µM (active).

Question: Which “viability, % of control” value does the source give for `C=C1C[C@@]2(O)O[C@@]3(C[C@H]2C(C)C)[C@@H](C)CC[C@@H]13` here?
Answer: Its value is 83.2%.

Question: For `Cc1cc(C)c(-c2csc(NC(=O)c3ccccc3)n2)c(C)c1`, which Potency is on record?
Answer: The Potency was 11.6 µM (active).

Question: For `O=C1c2ccc(Nc3ccc(F)cc3F)cc2CCc2ccc(OCC(O)CO)cc21` (stereo not given), which Potency is on record?
Answer: Its Potency is 9.2 µM (active).

Question: For `C=C1C(=O)[C@@]23C(CC[C@@H]1[C@H]2O)[C@@]12CO[C@]3(O)[C@@H](O)[C@@H]1C(C)(C)CC[C@@H]2O` (stereo not given in full), which Potency is on record?
Answer: Its Potency is 1.3 µM (active).

Question: For `CC(=O)NCCCCCC(=O)O`, which “viability, % of control” value is on record?
Answer: Its value is 94.1%.

Question: With `Cc1[nH]c2ccccc2c1CCNCc1ccc(/C=C/C(=O)NO)cc1` as the compound, how does the Potency read?
Answer: Its Potency is 0.0263 µM (active).

Question: For `C/C1=C\[C@@H](C)C[C@@H](C)[C@@H](Cc2cnco2)OC(=O)/C(C)=C/[C@@H](C)C[C@@H](C)[C@@H](Cc2cnco2)OC1=O`, which Potency is on record?
Answer: The Potency was 0.502 µM (active).

Question: With `O=C(O)c1ccc(O)c2ncc(N3CCCN(CCc4cccc5ccccc45)CC3)cc12` as the compound, how does the Potency read?
Answer: Its Potency is 10.3 µM (active).
